# Test results published in ChEMBL document CHEMBL4513216, “Probing the Open Global Health Chemical Diversity Library for Multistage-Active Starting Points for Next-Generation Antimalarials” (ACS Infect Dis, 2020).
# In all, about 69,000 compounds went through this assay and about 8,600 (12%) showed an effect of 50% or more. The list comes from a sample in which strong results are over-represented; it also holds similar structures and randomly drawn compounds.
# Tested on: Plasmodium berghei
# Experiment: Screen against P. berghei liver stage (PbLuc), transformed with Luciferase, at 10uM
# Format: functional, HepG2
# Settings: tested at 10 uM
row,Structure (SMILES),INHIBITION
1,Cc1c(C(=O)N2CCCN(S(C)(=O)=O)CC2)cnn1C,-4.96%
2,O=C(c1cccc(Oc2ccccc2)c1)N1CCCC(O)(CO)CC1 (stereo not given),16.1%
3,CCOCC1CN(CC2CC2)Cc2nn(C)cc21 (stereo not given),52%
4,Cc1ccc2c(c1)c(CNC(C)Cn1nc(C)cc1C)nn2C (stereo not given),10.9%
5,CCC(C)(COc1ncccc1Cl)NCC(=O)NC1CCCCC1 (stereo not given),68.5%
6,N#Cc1ccc(N2CCCN(CCCn3cncn3)CC2)cc1,9.87%
7,CN1CCN(C(=O)c2cc[nH]c(=O)c2)Cc2ccccc21,20%
8,CC(=O)N1CCCCC1c1nc2c(c(NC3CCCC3)n1)CN(C)CC2 (stereo not given),38.2%
9,Cc1cnn(CC2CN(CC(=O)Nc3nccs3)CCO2)c1 (stereo not given),29.6%
10,CN(C)CCCN(CCC#N)C(=O)Nc1ccc2[nH]ccc2c1,35.9%
11,CCS(=O)(=O)N1CCc2cc(C(=O)NC)c(N(C)C)nc2CC1,19.8%
12,COc1cccc(CNc2c(C)nn(C(C)C)c2C)c1,31.3%
13,CN(CC(=O)N1CCC(Oc2ccc(C(F)(F)F)cn2)CC1)S(C)(=O)=O,-20.5%
14,CN(C)[C@@H]1CN(Cc2ccc(O)cc2)C[C@H]1c1cn(C)c2ccccc12,40.9%
15,NC(=O)c1cnn2c(C3CCCN(C4CCOCC4)C3)ccnc12 (stereo not given),10.51%
16,O=C(c1ncoc1C1CC1)N1CCN(CCOc2ccccc2)CC1,26.7%
17,O=C(NCC(=O)N1CCc2ccccc2C1)c1ccoc1,26.3%
18,CCn1cc(NC(=O)NCC(C)N(C)C2CC2)cn1 (stereo not given),-62.8%
19,c1cnc(N2C[C@H]3CCN(c4cccnc4)C[C@H]3C2)nc1,-0.113%
20,Cc1ccc(-c2cc(C3CCNCC3)nc(C)n2)cc1,6.26%
21,Cc1cc(C)n(CC2CCCN2CCC(=O)Nc2cc(C)on2)n1 (stereo not given),11.4%
22,COCCOCC(=O)Nc1ccc(Br)cc1F,-6.32%
23,O=S(=O)(NCc1ccc(S(=O)(=O)N2CCCC2)s1)c1ccc(Cl)c(Cl)c1,40.6%
24,Cc1csc(N2CCN(Cc3nccn3C)CC2C)n1 (stereo not given),30%
25,Cc1cc(C)n(C2CN(CC(=O)N(C)Cc3ccco3)C2)n1,39.7%
26,N#Cc1ccc(CN2CC3(CCCCN3c3cccnc3)CC2=O)cc1 (stereo not given),57.1%
27,O=C(C1CN(c2ncc(F)cn2)CC12CCOCC2)N1CC=CC1 (stereo not given),37.8%

row,Structure (SMILES),INHIBITION
1,CC(C)c1ccc(-n2ncc(C(=O)N(C)C3CCN(C)CC3)c2N)cc1,-29%
2,CC(=O)c1cccc(-n2nc(C(C)=O)c(C(C)=O)c2C)c1,0.325%
3,Cc1nc(CC2CCN(Cc3ccc(CCC(C)(C)O)cc3)CC2)no1,60.7%
4,OCCN1CCC2(CCc3cc(-c4ccoc4)ccc32)CC1,28.2%
5,CNc1cc(C2CCN2c2ncccn2)nc(C)n1 (stereo not given),15.5%
6,COCC1CN(CCOc2ccc(Cl)cc2)Cc2c1cnn2C (stereo not given),53.9%
7,O=C(CCc1nnc2ccccn2c1=O)NCc1cccnc1,37.3%
8,Cn1nc2c(cc1=O)CN(Cc1nc(-c3ccco3)no1)CC2,-7.31%
9,CCCN1CCN(C(=O)c2ccc3ccccc3n2)[C@H]2CS(=O)(=O)C[C@H]21,-15.1%
10,CS(=O)(=O)c1cncnc1C1CCCN(C(=O)NCc2ccccc2)C1 (stereo not given),-2.665%
11,O=C(Cc1c[nH]c(=O)[nH]c1=O)N1CCCCC1CCc1cccc(O)c1 (stereo not given),57.6%
12,O=C(NCC1CCCO1)c1nc2c(s1)CCCN2c1ncccn1 (stereo not given),-4.32%
13,CCN(C)C(=O)c1ccc(N(C)Cc2cc(-c3cccnc3)no2)nc1,34%
14,c1cnc(-c2cnc(N3CCSCC3)nc2C2CCCO2)cn1 (stereo not given),27.9%
15,CCNC(=O)N(C)Cc1ccc(SC)c(OC)c1,55.1%
16,CCc1nc(C)cc(N2CCN(C(=O)[C@@H]3C[C@H]4C=C[C@@H]3C4)CC2)n1,-2.09%
17,CC(C)C(O)CNC(=O)CCCc1ccccn1 (stereo not given),15.5%
18,CC(Cn1cncc1-c1cnn(C2CCCCC2)c1)N1CCCCC1 (stereo not given),-1.9%
19,Cn1nc2c(cc1=O)CN(Cc1nc(-c3ccoc3)no1)CC2,-7.16%
20,Cc1ccsc1CNC1CCCc2c1cnn2C (stereo not given),-2.19%
21,CC(Oc1ccccc1)C(=O)N1CCCN(Cc2nccn2C)CC1 (stereo not given),54.4%
22,Cc1noc(C)c1C(=O)N1CCCC(c2c(C)c(=O)nc3n2CCC3)C1 (stereo not given),55.6%
23,Cc1nc(C)n(CC2CCCN(CCCOc3ccc(F)cc3)C2)n1 (stereo not given),40.2%
24,CC(NC(=O)Cn1ccc(=O)n(C)c1=O)c1ccccc1F (stereo not given),-27.8%
25,O=S(=O)(C1CC1)N1CCOC2(CCCN(c3cccc(F)c3)C2)C1 (stereo not given),-57.1%
26,Cc1cc(-c2nccs2)nc(C2CCN(Cc3cccs3)CC2)n1,50.8%
27,COc1cccc(C(=O)N2CCCCC2c2nccs2)c1OC (stereo not given),-7.35%

row,Structure (SMILES),INHIBITION
1,O=C(Cn1c(=O)n(Cc2ccco2)c2ncccc21)NC1CC1,39.7%
2,Cc1ccc(=O)n(CC2(O)CCN(Cc3cc(C)c(O)c(C)c3)CC2)n1,42.1%
3,O=C(NCc1cccs1)[C@@H]1CC[C@@H]2[C@@H](CCN2c2ncccn2)O1,3.25%
4,Cc1ccc(-c2nnc(C(C)NCCn3cc(C)cn3)o2)cc1 (stereo not given),-3.87%
5,Cc1noc(C)c1-c1ccc(C2CCCN2C(=O)c2ccncn2)nc1 (stereo not given),61.7%
6,CCCn1nccc1-c1nccnc1CC1CCN(C(C)=O)CC1,19.3%
7,Cc1nc(C2CCCN2CC(=O)Nc2c(C)n[nH]c2C)no1 (stereo not given),27.8%
8,COc1ccccc1C(C)(C)NC(=O)c1ccc(F)c(NC(C)=O)c1,-47%
9,CCS(=O)(=O)N1CCc2c(cccc2NCc2ncc[nH]2)C1,27.6%
10,COc1ccc(C(C(=O)O)N(C)CCN2CCCC2)c(C)c1 (stereo not given),52.8%
11,NC(=O)c1cc2c(nc1-c1ccoc1)CCC2,30.3%
12,CC(NC(=O)COC1CCCC1)c1nc(-c2ccccc2)c[nH]1 (stereo not given),-43.3%
13,CC(C(=O)Nc1nccs1)N(C)Cc1cccc(C#N)c1 (stereo not given),22.6%
14,CS(=O)(=O)NC1CC2(CCN(CCF)CC2)Oc2ccccc21 (stereo not given),12.5%
15,c1ccc(-c2nnc(CN3C[C@H]4CC[C@@H](C3)N(CC3CCC3)C4)o2)cc1,46.6%
16,Cc1ccccc1N1CCN(C(=O)CC(C)C)CC1,56.5%
17,COc1cccc2ccc(CN3CCN(c4ccncc4)CC3)nc12,25.3%
18,Cc1nnc2n1CCN(Cc1nc(-c3ccoc3)no1)C2,-16.75%
19,CN(C)c1ccc(C(=O)NCCCNc2ccc(C(F)(F)F)cn2)cc1,38.95%
20,CNc1ncc(C(=O)N2CCC3(CC2)Nc2ccccc2NC3=O)cn1,27.6%
21,Cc1ccc(C2(O)CCN(C(=O)Cn3cc(C)c(=O)[nH]c3=O)CC2)nc1,30.9%
22,COC[C@@H]1CCC[C@@]12CN(C(=O)N(C)C)CCO2,28.5%
23,Cc1ccc(CC(=O)N2CC[C@@H]3NC(=O)CC[C@@H]32)cc1,58.5%
24,CCc1nc(C2CCCN(c3ncc(Br)cn3)C2)no1 (stereo not given),31.7%
25,Cc1ccccc1-n1ncc2c(=O)n(CCN3CCCC3)cnc21,-16.3%
26,CCCn1ccc2ccc(NC(=O)N(C)CCOC)cc21,20.5%
27,Cc1nc(CN2C[C@@H]3CN(C(=O)c4cccn4C)C[C@@H]3C2)cs1,16.1%

row,Structure (SMILES),INHIBITION
1,CCN1CCN(Cc2ccnc(-c3cccnc3)n2)CC1,46.1%
2,O=C(c1cnccn1)N1CCN(c2ccnc3ccsc23)CC1,-7.46%
3,Cc1ccc(N(CC(=O)N2CCCCC2)C(=O)C2CCCO2)cc1 (stereo not given),-7.25%
4,Cc1ccc(-n2nnc(C(=O)NCCS(N)(=O)=O)c2C2CC2)cc1,58.5%
5,CC1CN(CC(=O)NCc2cccs2)CCN1c1nccs1 (stereo not given),36.1%
6,CCS(=O)(=O)N1C[C@@H]2CN(Cc3cccs3)CCO[C@@H]2C1,90.7%
7,O=C(Cc1ccccn1)N1CCc2nc(-c3cnccn3)nc(O)c2C1,5.69%
8,Cc1c(C(=O)N2CCS(=O)(=O)CC2)nnn1-c1ccc2ncccc2c1,46.6%
9,CCc1ncncc1C(=O)N1CCCN(Cc2ccccc2C)CC1,19.6%
10,CCn1cc(-c2cc(C(F)(F)F)nn2CCC#N)cn1,11.8%
11,CCNc1ncc(C(=O)N(C)C(C)c2ccc3c(c2)OCCO3)cn1 (stereo not given),15.8%
12,Cc1nn(C)c(C)c1C1CCCN1Cc1cn2ccsc2n1 (stereo not given),74%
13,COC(=O)C(C)N1CCCc2cc(OC)ccc2C1 (stereo not given),59.2%
14,CC(C(=O)NCCN1CCN(C)CC1)n1cncn1 (stereo not given),34.7%
15,Cc1ccc(CN2Cc3c(C(=O)N4CCOCC4)nn(C)c3C2)s1,-17.1%
16,CN(C)S(=O)(=O)N1CCN(c2cc(-n3cccc3)ncn2)CC1,14.4%
17,CCC1CCN(CCn2cnc3c(C)csc3c2=O)CC1,-7.25%
18,COc1ncccc1C(=O)N1CCCC1c1c(C)nn(C)c1Cl (stereo not given),-23.9%
19,Cc1ncc(C(=O)N2CCCC(Cc3nccs3)C2)cn1 (stereo not given),29.3%
20,CCCc1noc(CN2CCCC2c2c(C)nn(C)c2OC)n1 (stereo not given),42.9%
21,CC(C)(C)c1ccc(CN2C[C@H]3CC(O)C[C@H]3C2)c(OCC(N)=O)c1 (stereo not given in full),-2.85%
22,Cc1ccc(N2CC[C@H]3C[C@@H](C(=O)N4CCOCC4)O[C@H]3C2)nn1,34.1%
23,CC(C)c1ccc(C(C)N2CCCN(C(N)=O)CC2)cc1 (stereo not given),-18.7%
24,COc1c(C)cnc(CN(C)C2CCOC3(CCOCC3)C2)c1C (stereo not given),43.6%
